The whole screen tested about 69,000 compounds, of which about 8,600 (12%) showed an effect of 50% or more. This is one part of a sample in which strong results are shown more often than they occur.
The compounds below were run on Plasmodium berghei (assay: Screen against P. berghei liver stage (PbLuc), transformed with Luciferase, at 10uM). Details: tested at 10 uM.
Assay type: functional, HepG2
Work on `O=C(CCn1cncn1)N1CCC2(CC1)[C@H](O)C[C@@H]2OCCO` yielded an INHIBITION of 12.7%.
Compound `Cc1nn(C)c(C)c1C(=O)NCc1cccnc1OC1CCCC1` has an INHIBITION of 37.6%.
`CCOc1nnc(CN(CC)CC(=O)Nc2c(F)cccc2F)s1` gave an INHIBITION of 69.1%.
`CN(C(=O)NCC1(CN2CCOCC2)CCCCC1)C1CC1` was tested, and the INHIBITION was 0.0944%.
`OC(COc1ccc(F)cc1)CN1CCC(Cn2cccn2)CC1` (centres undefined) was tested, and the INHIBITION was 22.9%.
In the case of `OC(CNCCc1nnc2ccccn12)c1ccc2c(c1)OCO2` (centres undefined), the INHIBITION is reported as -20.5%.
Compound `O=C(NCCc1cnccn1)c1ccc(S(=O)(=O)NC2CCC2)cc1` has an INHIBITION of 40.3%.
`Cc1nc(CNCc2cccc(OC34CCCN(CC3)C4)c2)n[nH]1` (centres undefined) showed an INHIBITION of 31.15%.
`CC(C)C(=O)N1CCN(C(=O)N(C)C)CC2(CC(=O)N(C)C2)C1` (centres undefined) was tested, and the INHIBITION was 39.8%.
`CC1=Nc2c(c(O)nn2C(C)C)C(c2cccnc2)S1` (centres undefined) gave an INHIBITION of -3.19%.
`CCOC(=O)C1CCN(C(=O)CN2CCCC2c2ccccc2C)CC1` (centres undefined) gave an INHIBITION of 70.1%.
`CC(=O)c1ccc(-n2c(C)cn(CCC(=O)NC(N)=O)c2=O)cc1` was tested, and the INHIBITION was 12.7%.
`Cc1nccc(N[C@H]2CN(CCC(=O)NC3CCCC3)C[C@@H]2C2CC2)n1` showed an INHIBITION of 26.5%.
`COc1cc(-c2n[nH]c(CN)n2)cc(OC)c1OC` gave an INHIBITION of -9.21%.
Work on `CN(CCN1CCOCC1)C(=O)CCc1cccc(Cl)c1` yielded an INHIBITION of -3.16%.
`Cc1ccc(NC2CCN(C(=O)c3ccc(F)c(C)c3)CC2)nn1` was tested, and the INHIBITION was 47.1%.
`CS(=O)(=O)NC(=O)c1nnn(-c2ccccc2)c1C1CC1` was tested, and the INHIBITION was 8.64%.
Compound `CC(C)CN1C(=O)C2(CCN(Cc3nccs3)C2)c2ccccc21` (centres undefined) has an INHIBITION of 81.8%.
`CC[C@@H](c1ccccc1)n1c(C2CC2)n[nH]c1=O` gave an INHIBITION of 37.3%.
Work on `Cc1cc(NCCSc2nccn2C)n2ncnc2n1` yielded an INHIBITION of 18.2%.
In the case of `Cc1csc(NC(=O)[C@@H]2C[C@H]3[C@H](CCN3S(C)(=O)=O)O2)n1`, the INHIBITION is reported as 61.3%.
`Cc1nc[nH]c1-c1nccn1-c1cccc(CN2CCCC2)c1` gave an INHIBITION of 53%.
For `OC12CCC(CC1)N(Cc1ccc(F)cc1)C2CN1CCOCC1` (centres undefined), the INHIBITION was 9.36%.
In the case of `CCN1CC2(CCC1=O)CCN(Cc1nncn1C)CC2`, the INHIBITION is reported as 17%.
With `CCc1nc(C2CCCN2CC(=O)Nc2nnc(C)s2)no1` (centres undefined) the INHIBITION was -11.9%.
`CCc1cnc(N2CC[C@H]3[C@H]2CC(=O)N3c2cccnc2)nc1` gave an INHIBITION of -34.7%.
Work on `COc1ncnc2c1CCN(Cc1cccc(C)n1)CC2` yielded an INHIBITION of 10.7%.
With `O=C(NC[C@H]1CCCC[C@H]1O)c1cccc2[nH]c(-c3ccco3)nc12` the INHIBITION was 23.3%.
`O=S(=O)(c1c(N2CCCCC2)ccc2nonc12)N1CCCCC1` was tested, and the INHIBITION was 8.41%.
Work on `CC(C)c1cc(N2CCC(N(C)C)C2)n2nccc2n1` (centres undefined) yielded an INHIBITION of 53.9%.
With `Cc1c(CS(C)(=O)=O)cccc1NCC1CCCCC1` the INHIBITION was -0.514%.
For `Cc1cc(C)c(C(=O)NCCNc2ncnc3ccccc23)c(=O)[nH]1`, the INHIBITION was -21.6%.
`CC(SCCS(C)(=O)=O)c1nc(Cc2ccc(F)cc2)no1` (centres undefined) gave an INHIBITION of 12.4%.
Compound `CC(C)C(=O)NS(=O)(=O)c1ccc(F)c(C(F)(F)F)c1` has an INHIBITION of 0.825%.
For `CCN1CCO[C@]2(CCC[C@H]2COCc2csc(C)n2)C1`, the INHIBITION was 52.9%.
`Cc1cccc(-c2nnn3c2COC(CNC(=O)N2CCCC2)C3)c1` (centres undefined) was tested, and the INHIBITION was 62.9%.
With `c1ccc2c(OCCN3CCn4c(nnc4C4CC4)C3)cccc2c1` the INHIBITION was 21.5%.
In the case of `Cc1ccc(C(=O)N2CCO[C@H]3[C@@H](OCc4ccccn4)CC[C@@H]32)o1`, the INHIBITION is reported as 3.47%.
In the case of `COc1ccc(Br)c(NC(=O)NCc2ncnn2C)c1`, the INHIBITION is reported as 13.8%.
`O=C(O)c1sccc1Oc1ccc(NC(=O)C2CC2)cc1` was tested, and the INHIBITION was 22.6%.
Work on `c1ccc(CO[C@H]2CC[C@H]3[C@H]2OCCN3Cc2nccs2)nc1` yielded an INHIBITION of 22.2%.
`Cc1ccccc1C(=O)N1CCC(n2nnc3cc(F)ccc32)CC1` was tested, and the INHIBITION was -30.1%.
With `CC(C)(C)CN1CCCC(O)(CN2CCc3[nH]ncc3C2)C1=O` (centres undefined) the INHIBITION was 22.6%.
`CNc1cccc(C2CCN(C(=O)c3cccnc3)CC2)n1` showed an INHIBITION of -9.27%.
`Cc1ccc(-c2cn[nH]c2C2CCCN(c3ccnc(C)n3)C2)cc1` (centres undefined) showed an INHIBITION of 65.3%.
With `CN(C)C(=O)NCc1cc(=O)n2c(n1)CN(Cc1ccoc1)CCC2` the INHIBITION was 5.41%.
`CCc1nc(NC(=O)Cc2csc(-c3nnc[nH]3)n2)sc1C` showed an INHIBITION of 55.4%.
With `Cc1noc(C(C)C)c1C(=O)NCC(c1ccccc1)N(C)C` (centres undefined) the INHIBITION was -7.35%.
`CC1CCN(S(=O)(=O)N2CCc3sccc3C2)CC1` showed an INHIBITION of 19.7%.

— ChEMBL document CHEMBL4513216, “Probing the Open Global Health Chemical Diversity Library for Multistage-Active Starting Points for Next-Generation Antimalarials” (ACS Infect Dis, 2020)
